# Active and inactive are the calls of the source. Unless noted, how the calls were made is not given here.
# Columns and labels:
# [1] = tested on: Wnt5a (protein binding on small-molecule microarray); assay: Wnt5a binders on small-molecule microarray, primary screen, biophysical, 635/667 nm fluorescence (AID 1142); conditions: 635 nm fluorescence, higher = more signal;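 further: fluorescence read at 667 nm with signal to noise per printed feature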
# [2] = cell viability in Huh7 cells, primary screen, cytotoxicity control for HCV replication inhibitor project, CellTiter-Glo luminescence, basal, 48 h (AID 1143); conditions: Huh7 HCV replicon, higher = more signal, called active from +8 up or from −8 down;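 further: Huh7 hepatoma cells carrying a hepatitis C replication reporter with no stimulus; test concentration not given here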
# [3] = P. aeruginosa biofilm formation inhibitors, primary screen, PAO1 strain, BacTiter-Glo luminescence, LB-PBS (AID 1144); conditions: 12 h, higher = more signal
# [4] = CREB reporter modulators without forskolin, primary screen, cell-based, PC12, CRE-LacZ reporter, unstimulated (AID 1145); conditions: no forskolin, luminescence, 4.5 h, higher = more signal, called active from +8 up or from −8 down
# [5] = CREB reporter modulators under forskolin, primary screen, cell-based, PC12, CRE-LacZ reporter, forskolin-stimulated (AID 1146); conditions: luminescence, 4.5 h, higher = more signal, called active from +8 up or from −8 down;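 further: PC12 cells with 6xCRE LacZ reporter stimulated by forskolin 10 µM; beta-galactosidase reporter signal reflecting CREB driven transcription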
# [6] = biological target: Streptavidin (Streptomyces avidinii) (UniProt P22629); assay: streptavidin binders on small-molecule microarray, primary screen, artefact control for SMM compound annotation, biophysical, 635/667 nm fluorescence (AID 1147); conditions: streptavidin binding, higher = more signal;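 further: signal reflects streptavidin binding to arrayed compounds as a control protein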
# [7] = small-molecule binders of probe aInhba, primary screen, biochemical, small-molecule microarray, 635/667 nm fluorescence (AID 1148); conditions: higher = more signal;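 further: score merges 667nm spot fluorescence with signal-to-noise for antibody binding to printed compounds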
# Torsin-1A (Homo sapiens) [8] = biological target: Torsin-1A (Homo sapiens) (UniProt O14656); assay: torsin A binders from cell lysate, primary screen, small-molecule microarray, wild-type, 635/667 nm (AID 1149); conditions: COS7 hTOR1A-WT lysate, 635 nm fluorescence, higher = more signal
# Torsin-1A (Homo sapiens) [9] = biological target: Torsin-1A (Homo sapiens) (UniProt O14656); assay: small-molecule binders of mutant TOR1A in lysate, primary screen, cell lysate, small-molecule microarray, COS7 lysate, 635/667 nm fluorescence (AID 1150); conditions: COS7 hTOR1A mutant lysate, 635 nm fluorescence, higher = more signal;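 further: score pools 667 nm emission and signal to noise measuring lysate protein binding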
# [10] = tested on: Sonic hedgehog protein (Shh); assay: small-molecule binders of Shh protein, primary screen, biochemical, small-molecule microarray, 635/667 nm fluorescence (AID 1151); conditions: small-molecule microarray binding, 635 nm fluorescence; higher = more signal;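 further: Shh protein binding to compounds spotted on small-molecule microarray slides; score combines spot fluorescence intensity with signal-to-noise across triplicate slides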
# Sequence of Streptavidin (Streptomyces avidinii) (P22629 whole entry, looked up): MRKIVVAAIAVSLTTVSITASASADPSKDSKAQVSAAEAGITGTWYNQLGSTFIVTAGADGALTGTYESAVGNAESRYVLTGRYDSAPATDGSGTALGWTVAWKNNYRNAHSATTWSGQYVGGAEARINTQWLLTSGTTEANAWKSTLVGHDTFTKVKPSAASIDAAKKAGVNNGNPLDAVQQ
# Sequence of Torsin-1A (Homo sapiens) (O14656 whole entry, looked up): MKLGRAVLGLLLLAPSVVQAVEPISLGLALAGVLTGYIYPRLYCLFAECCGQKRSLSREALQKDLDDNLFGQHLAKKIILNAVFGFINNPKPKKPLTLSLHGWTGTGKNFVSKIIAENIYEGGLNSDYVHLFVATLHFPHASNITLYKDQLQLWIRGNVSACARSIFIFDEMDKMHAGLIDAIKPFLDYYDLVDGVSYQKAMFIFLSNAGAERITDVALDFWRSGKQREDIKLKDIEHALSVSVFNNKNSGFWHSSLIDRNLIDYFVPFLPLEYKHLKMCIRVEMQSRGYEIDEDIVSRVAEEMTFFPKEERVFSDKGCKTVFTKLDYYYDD
Structure (SMILES),composite z-score [1],z-score [2],z-score [3],z-score [4],z-score [5],composite z-score [6],composite z-score [7],composite z-score (Torsin-1A (Homo sapiens) [8]),composite z-score (Torsin-1A (Homo sapiens) [9]),composite z-score [10]
COc1ccc([Si](C)(C)[C@@H]2[C@@H](CCO)O[C@]3(C(=O)N(Cc4cccc(N5C(=O)c6cccc7cccc5c67)c4)c4ccccc43)[C@H]2C)cc1,-0.101,-5.93 (inactive),0.568 (inactive),7.33 (inactive),-0.24 (inactive),-0.138,-0.128,-0.516,-0.252,0.552
CCOC(=O)C1=CC[C@@H](c2ccc([N+](=O)[O-])cc2)N(S(=O)(=O)c2ccc(C)cc2)[C@H]1c1ccccc1,0.503,-1.36 (inactive),-0.41 (inactive),0.182 (inactive),0.147 (inactive),1.57,0.165,0.149,0.763,1.39
CN(C)CCCCNC(=O)[C@H]1C[C@H]2C(=O)N3CCC[C@H]3C(=O)N2[C@H]1c1ccc(O)cc1,-1,-2.49 (inactive),-1.5 (inactive),-0.667 (inactive),-0.942 (inactive),-1.34,-0.643,-1.3,-1.04,-0.229
COc1ccccc1CN1C(=O)c2ccccc2[C@](Cc2ccccc2I)(C(=O)NC(C)C)[C@@H]1c1ccc(CO)cc1,0.449,-3.63 (inactive),0.0633 (inactive),-0.0243 (inactive),1.08 (inactive),1.13,0.0422,0.667,1.08,1.78
CCOC(=O)C[C@H]1[C@H](OC(=O)c2ccc(-c3ccccc3)cc2)[C@@H](NC(=O)c2ccc3ccccc3n2)c2cc(OCCCO)ccc2N1C(=O)c1ccccc1,0.111,-0.727 (inactive),0.306 (inactive),-0.477 (inactive),-0.169 (inactive),0.968,0.109,0.448,0.397,0.861
[N-]=[N+]=Nc1ccccc1C[C@@]1(C(=O)O)N=C(c2ccc(OCCCO)cc2)O[C@@H]1c1ccccc1,0.104,-0.275 (inactive),-0.078 (inactive),-0.585 (inactive),-0.218 (inactive),1.48,0.0633,0.0324,0.779,-0.0424
C=C(C(=O)CC[C@H](OC(=O)c1cccnc1)c1cccc(OCCO)c1)C(C)C,-0.13,-1.04 (inactive),-0.285 (inactive),17.7 (active),-0.464 (inactive),0.0502,-0.0719,1.17,-0.206,0.389
COc1ccc(C#Cc2ccc3c(c2)[C@]2(C(=O)N3)[C@H](C(=O)N3CCc4cc(OC)c(OC)cc4C3)[C@H]3C(=O)O[C@H](c4ccccc4)[C@H](c4ccccc4)N3[C@@H]2c2ccc(O)cc2)cc1,0.219,-0.59 (inactive),-1.01 (inactive),-0.141 (inactive),-1.02 (inactive),1.04,-0.121,1.03,0.199,0.466
O=C1OCC=C[C@H]2OC34C=CCN(Cn5nnc6ccccc65)C(=O)[C@H]3N(CCCCCCO)C(=O)[C@@H]4[C@@H]12 (stereo not given in full),-0.277,0.205 (inactive),1.16 (inactive),0.0484 (inactive),-0.116 (inactive),-0.701,0.111,-0.494,-0.416,-0.104
CC(C)c1ccc(NN2C(C(O)c3ccco3)C=CC3C(=O)N(c4ccccc4)C(=O)C32)cc1 (stereo not given),0.445,-0.604 (inactive),-0.688 (inactive),0.622 (inactive),-0.554 (inactive),1.47,0.271,0.185,0.445,0.794
[N-]=[N+]=Nc1ccccc1[C@@H]1OC(c2ccc(OCCCO)cc2)=N[C@]1(CCS(=O)(=O)c1ccccc1)C(=O)NCCN1CCOCC1,0.391,-4.79 (inactive),-0.124 (inactive),0.549 (inactive),-1.18 (inactive),0.637,0.109,1.13,1.15,-0.252
CCCC=C(CCC)[C@@H](NP(=O)(c1ccccc1)c1ccccc1)c1ccc(C(F)(F)F)cc1,0.71,-0.407 (inactive),0.592 (inactive),0.0041 (inactive),0.0568 (inactive),0.0838,-0.0833,0.316,0.0932,-0.395
CC(C)(C)OC(=O)CC[C@]1(C(=O)NCCN2CCOCC2)N=C(c2ccc(OCCCO)cc2)O[C@H]1c1ccccc1,0.298,0.268 (inactive),-0.375 (inactive),-0.174 (inactive),-0.266 (inactive),0.541,0.165,-0.357,0.833,-1.23
COCCCNC(=O)[C@]1(CCC(=O)OC(C)(C)C)N=C(c2ccc(OCCCO)cc2)O[C@@H]1c1ccccc1,0.163,0.11 (inactive),1.2 (inactive),0.699 (inactive),-0.625 (inactive),0.172,0.346,1.11,2.06,-1.52
CCOC(=O)C[C@H]1[C@H](OC(=O)Cc2ccc3c(c2)OCO3)[C@@H](NC(=O)C2CCCCC2)c2cc(OCCCO)ccc2N1C(=O)c1ccc2ccccc2n1,0.305,-3.34 (inactive),-0.273 (inactive),6.45 (inactive),0.871 (inactive),0.658,-0.0361,0.392,0.172,1.39
C=C[C@@H](COC(C)=O)NS(=O)(=O)c1ccc(Br)cc1,-0.0143,-2.37 (inactive),-0.446 (inactive),0.904 (inactive),0.344 (inactive),0.0981,-0.0589,0.825,0.357,-0.0658
C=CC[C@@]1(C(=O)N2CCCCC2)N=C(c2ccc(OCCCO)cc2)O[C@@H]1c1ccccc1,0.18,-3.63 (inactive),0.222 (inactive),1.5 (inactive),-0.134 (inactive),0.0319,0.411,0.521,1.22,-0.229
C=CCN1Cc2ccccc2C[C@@]2(N=C(c3ccc(OCCCO)cc3)O[C@H]2c2ccccc2)C1=O,0.762,-5.03 (inactive),-0.8 (inactive),-0.23 (inactive),-1.51 (inactive),0.0967,0.0471,0.233,0.983,1.05

# Reference: PubChem BioAssay
